A selection: hits, their analogues and other compounds. The true share with any hit is near 18%.
CtBP-E1A inh: CtBP/E1A binding inhibition. AlphaScreen GST-E1A/His-CtBP binding, 1536-well; stronger effect = lower value. activity change, % (test concentration not listed). 340,000 tested, 0.49% active. AID 651724; in the data active = activity change below about -65%; inconclusive = mostly about -30% to -63%
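GST-E1A and His-tagged CtBP (125 nM each as 5X stock) were preincubated with pin-transferred compound for 2 h at 37 °C in the dark, then glutathione donor and nickel acceptor beads were added for 1 h before AlphaScreen reading.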
IL-1B inflam inh: inhibitors of inflammasome signaling (IL-1 beta secretion); activity change, % at 57.5 µM; 360,000 tested, 4.7% active; THP-1 LPS/ATP IL-1B secretion, AlphaLISA, 16 h; stronger effect = lower value; in the data active = activity change below about -50%; inconclusive = mostly about -30% to -49%
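THP-1 cells pretreated 1 hr with compounds (up to 57.5 uM final), then stimulated with LPS (250 ng/mL final) plus ATP (1.25 mM final); secreted IL-1B measured by AlphaLISA after 16 hr, decreased signal indicating inhibition.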
DT40 TDP1 no CPT: qHTS for Inhibitors of human tyrosyl-DNA phosphodiesterase 1 (TDP1): qHTS in cells in absence of CPT. DT40 Tdp1-/- hTDP1 cells, no CPT, ATP luminescence, 48 h. Potency, µM (top dose mostly 46.2 µM), for the others: top-dose activity change, negative = growth inhibition, actives largely listed as inhibitors. 420,000 tested, 15% active; note: potency is the fitted concentration of half-maximal effect; nearly all actives have a fitted effect of over 55% in size
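Stably hTDP1-transfected Tdp1-null chicken DT40 cells were treated with library compounds minus camptothecin and grown for at least 48 hr at 37 °C, after which cellular ATP was quantified by luminescence.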
DT40 TDP1 CPT: DT40-hTDP1 cell growth loss with CPT; AID 686979; Potency, µM (series often up to 46.2 µM), inactives show at the highest dose activity change, negative = growth inhibition, hits mostly inhibitors; chicken DT40 Tdp1-/-;hTDP1 cells + 20 nM CPT, ATP luminescence, 48 h; 420,000 tested, 12% active; note: potency is the fitted concentration of half-maximal effect; nearly all actives have a fitted effect of over 55% in size
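Chicken DT40 Tdp1-/- cells complemented with human TDP1, 400 cells/well, exposed to compounds plus 20 nM camptothecin for at least 48 h at 37 C; viability read as ATP content by CellTiter-Glo luminescence.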
TDP1 inh: inhibitors of human tyrosyl-DNA phosphodiesterase TDP1; Q9NUW8; recombinant TDP1, AlphaScreen DNA substrate cleavage; Potency, µM (highest dose often 130 µM), for inactives: top-dose activity change, negative = inhibition, actives largely listed as inhibitors; AID 485290; 350,000 tested, 0.28% active; note: potency is the fitted concentration of half-maximal effect; nearly all actives have a fitted effect of over 40% in size
Target sequence (Q9NUW8 whole entry, looked up): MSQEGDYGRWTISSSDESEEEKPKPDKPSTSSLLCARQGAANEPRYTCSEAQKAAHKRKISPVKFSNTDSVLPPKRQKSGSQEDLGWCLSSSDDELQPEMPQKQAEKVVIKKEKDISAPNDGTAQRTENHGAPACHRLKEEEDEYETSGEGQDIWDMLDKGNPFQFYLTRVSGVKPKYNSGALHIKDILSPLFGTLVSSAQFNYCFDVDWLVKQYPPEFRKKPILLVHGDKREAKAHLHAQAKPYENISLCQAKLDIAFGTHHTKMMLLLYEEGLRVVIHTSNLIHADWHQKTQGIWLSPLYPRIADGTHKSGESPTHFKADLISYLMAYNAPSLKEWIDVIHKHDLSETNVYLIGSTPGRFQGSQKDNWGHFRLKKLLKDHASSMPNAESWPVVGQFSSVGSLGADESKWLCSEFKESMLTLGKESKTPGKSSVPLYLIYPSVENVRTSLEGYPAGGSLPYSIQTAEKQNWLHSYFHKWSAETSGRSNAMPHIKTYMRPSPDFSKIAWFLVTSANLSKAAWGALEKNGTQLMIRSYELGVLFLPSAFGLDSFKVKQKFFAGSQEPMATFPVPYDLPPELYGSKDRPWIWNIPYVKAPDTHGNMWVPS
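Signal: AlphaScreen proximity between streptavidin donor and anti-FITC acceptor beads on intact substrate. Reaction: Tdp1 1 nM, substrate 15 nM final, 5 min RT after 15 min compound preincubation.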
Six1-Eya2 blk: inhibitors of human Six1/Eya2 interaction; Q15475+O00167; AlphaScreen GST-Six1/His-Eya2 binding, biochemical; stronger effect = lower value; activity change, % (test concentration not listed); AID 651725; 360,000 tested, 0.56% active; in the data active = activity change below about -65%; inconclusive = mostly about -30% to -63%
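AlphaScreen with GST-Six1 and His-Eya2 (5X mix: 250 nM and 500 nM), glutathione donor and nickel acceptor beads; buffer 50 mM Tris pH 8.0, 300 mM NaCl, 1 mM TCEP; 1 h at 37 C in the dark.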
* = called active by the depositor; [ ] = dose if it differs, or a comment. Unless noted, calls come from the whole dose curve; as a rule, active = well fitted curve in the direction sought with a large enough effect; inconclusive = small, poorly fitted or top-dose-only effect, or another doubt; inactive = no such curve, though single readings can be large; an effect the other way counts as inactive or inconclusive. % is set by controls: 0 for no effect and ±100 for the full control effect.

Results for CN(C)CCCN(C(=O)/C=C/c1cccs1)c1nc2ccc(F)cc2s1 ?
CtBP-E1A inh: 2.5; IL-1B inflam inh: -104.2*; DT40 TDP1 no CPT: 4.61µM*; DT40 TDP1 CPT: 2.59µM*; TDP1 inh: 8.1%; Six1-Eya2 blk: 0.5

What do the screens show for `CC1(C)Cc2c(C#N)c(N3CCOCC3)nc(Cc3ccccc3)c2CO1`?
CtBP-E1A inh: -1.7; IL-1B inflam inh: -14.7; DT40 TDP1 no CPT: 20.6µM*; DT40 TDP1 CPT: inconclusive; TDP1 inh: -5.9%; Six1-Eya2 blk: 0.0

How did CCOC(=O)c1cccc(NC(=O)CN(c2ccc(OC)cc2)S(=O)(=O)c2c(C)noc2C)c1 do in these assays?
CtBP-E1A inh: 3.8; IL-1B inflam inh: -14.3; DT40 TDP1 no CPT: inconclusive; DT40 TDP1 CPT: -11.0%; TDP1 inh: 0.0%; Six1-Eya2 blk: -0.7

What do the screens show for `CCCC1/C(=N/O)CC(c2ccccc2)NC1c1ccccc1` (stereo unspecified)?
CtBP-E1A inh: 7.2; IL-1B inflam inh: -97.8*; DT40 TDP1 no CPT: 4.11µM*; DT40 TDP1 CPT: inconclusive; TDP1 inh: -1.1%; Six1-Eya2 blk: -0.7

What do the screens show for `Cc1cccc(NC(=O)N2CCC(n3nnc4cc(C)ccc43)CC2)c1`?
IL-1B inflam inh: -25.5; DT40 TDP1 no CPT: inconclusive; DT40 TDP1 CPT: -7.8%; TDP1 inh: -2.5%; Six1-Eya2 blk: -6.6

How did COc1cccc(-n2c(SCC(N)=O)nc3c(oc4ccccc43)c2=O)c1 do in these assays?
DT40 TDP1 no CPT: -27.4%; DT40 TDP1 CPT: inconclusive; TDP1 inh: 1.0%

What do the screens show for `COc1cccc(NC(=O)Cn2nc(-c3ccncc3)ccc2=O)c1`?
DT40 TDP1 no CPT: -0.1%; DT40 TDP1 CPT: -1.5%; TDP1 inh: 1.1%

What do the screens show for `CCCNC(=O)NCCc1ccncc1`?
CtBP-E1A inh: 3.4; IL-1B inflam inh: 59.3; DT40 TDP1 no CPT: -8.0%; DT40 TDP1 CPT: -3.2%; TDP1 inh: -2.0%; Six1-Eya2 blk: -1.1

Results for O=C(CN1CCCc2ccccc21)N/N=C/c1ccccc1O ?
CtBP-E1A inh: inconclusive; IL-1B inflam inh: 40.3; DT40 TDP1 no CPT: 4.11µM*; DT40 TDP1 CPT: -99.1%; TDP1 inh: 1.1%; Six1-Eya2 blk: -23.9

Results for O=C(Nc1ccc2nc(C3CC3)n(Cc3ccccc3)c(=O)c2c1)C1CC1 ?
CtBP-E1A inh: 19.4; IL-1B inflam inh: 29.5; DT40 TDP1 no CPT: -10.6%; DT40 TDP1 CPT: -24.7%; TDP1 inh: 3.1%; Six1-Eya2 blk: 27.3

Results for CCc1ccc(CNC(=O)C2COc3ccc(OC)cc3C2)cc1 (stereo unspecified) ?
DT40 TDP1 no CPT: -21.3%; DT40 TDP1 CPT: -19.0%; TDP1 inh: -1.8%

What do the screens show for `C/C(N)=C(/C#N)C(=O)CSc1nnnn1-c1ccc(C)cc1C`?
CtBP-E1A inh: 6.2; IL-1B inflam inh: 0.0; DT40 TDP1 no CPT: 13µM*; DT40 TDP1 CPT: 23.1µM*; TDP1 inh: 3.1%; Six1-Eya2 blk: -0.3

Results for CCCCSc1nc2c([nH]1)c(=S)n(C)c(=O)n2C ?
CtBP-E1A inh: -6.9; IL-1B inflam inh: 13.3; DT40 TDP1 no CPT: 1.16µM*; DT40 TDP1 CPT: 1.3µM*; Six1-Eya2 blk: 2.2

Results for COc1cc(/C=C/C(=O)N2CCN(Cc3ccccc3)CC2)cc(OC)c1OC ?
IL-1B inflam inh: 3.6; DT40 TDP1 no CPT: 18.4µM*; DT40 TDP1 CPT: -72.8%; Six1-Eya2 blk: -0.7

How did Nc1nc(-c2ccc(Cl)cc2)cc(C(F)(F)F)n1 do in these assays?
CtBP-E1A inh: 10.7; IL-1B inflam inh: -4.3; DT40 TDP1 no CPT: -1.3%; DT40 TDP1 CPT: -16.0%; TDP1 inh: 1.0%; Six1-Eya2 blk: 2.3

How did CCOc1cc(-n2nc(C)c(C#N)c2N)nc(SC)n1 do in these assays?
TDP1 inh: 2.5%

What do the screens show for `CCc1nc2ccc(C(=O)NCCOc3ccc(OC)cc3)cn2c1N(CC)Cc1cccc(Br)c1`?
CtBP-E1A inh: -4.6; IL-1B inflam inh: -69.3*; DT40 TDP1 no CPT: 20.6µM*; DT40 TDP1 CPT: 18.4µM*; Six1-Eya2 blk: -4.8

What do the screens show for `CC(NC(=O)c1c(O)c2ccccc2n(C)c1=O)c1ccccc1` (stereo unspecified)?
CtBP-E1A inh: -9.5; IL-1B inflam inh: 28.4; DT40 TDP1 no CPT: 18.4µM*; DT40 TDP1 CPT: 23.1µM*; Six1-Eya2 blk: 4.2

Results for Cc1cc(C)cc(C(=O)Nc2ccc(-c3cn4cccnc4n3)cc2)c1 ?
DT40 TDP1 no CPT: 9.2µM*; DT40 TDP1 CPT: inconclusive; TDP1 inh: -3.8%

What do the screens show for `O=Nc1ccc(O)c2ncccc12`?
IL-1B inflam inh: -98.2*; DT40 TDP1 no CPT: 0.92µM*; DT40 TDP1 CPT: 0.581µM*; TDP1 inh: -6.9%; Six1-Eya2 blk: -89.0*

How did CN(CC(=O)NC1CC(C)(C)NC(C)(C)C1)S(=O)(=O)c1cc(Cl)ccc1Cl do in these assays?
CtBP-E1A inh: 8.8; IL-1B inflam inh: 13.4; DT40 TDP1 no CPT: 2.9%; DT40 TDP1 CPT: 11.2%; TDP1 inh: 4.9%; Six1-Eya2 blk: -0.3

Results for COc1ccc(OCCCCc2c(C)n[nH]c2C)cc1 ?
CtBP-E1A inh: -3.4; IL-1B inflam inh: -3.8; DT40 TDP1 no CPT: inconclusive; DT40 TDP1 CPT: 23.1µM*; Six1-Eya2 blk: 0.7

How did COc1ccc(S(=O)(=O)Nc2nc3ccccc3nc2Nc2cccc(C(=O)O)c2)cc1 do in these assays?
IL-1B inflam inh: 5.8; DT40 TDP1 no CPT: -17.8%; DT40 TDP1 CPT: -0.6%; TDP1 inh: 5.5%; Six1-Eya2 blk: -15.8

What do the screens show for `Cc1cc(/C=C(\C#N)C(=O)NC2CCCCCC2)c(C)[nH]1`?
CtBP-E1A inh: -15.9; IL-1B inflam inh: -7.2; DT40 TDP1 no CPT: inconclusive; DT40 TDP1 CPT: -27.7%; TDP1 inh: -2.6%; Six1-Eya2 blk: -8.7

What do the screens show for `CCOC(=O)C1(C)NC(c2ccc(N(C)C)cc2)C2C(=O)N(c3ccc(OC)cc3)C(=O)C21` (stereo unspecified)?
CtBP-E1A inh: 1.1; IL-1B inflam inh: -14.2; DT40 TDP1 no CPT: -13.0%; DT40 TDP1 CPT: 8.5%; TDP1 inh: 1.0%; Six1-Eya2 blk: 2.3

What do the screens show for `CC(C)C[C@@H](CC(=O)N[C@@H](CCC(=O)O)CC(=O)O)NC(=O)[C@@H]1CCCC[C@H]1NC(=O)C[C@H](CCCN)NC(=O)C[C@H](Cc1c[nH]c2ccccc12)NC(=O)[C@@H]1CNCC[C@H]1N`?
TDP1 inh: 1.9%

What do the screens show for `Oc1cccc(C(O)CNCc2ccc(-c3ccccc3)cc2)c1` (stereo unspecified)?
CtBP-E1A inh: -11.8; IL-1B inflam inh: -50.9*; DT40 TDP1 no CPT: inconclusive; DT40 TDP1 CPT: 18.4µM*; TDP1 inh: 5.5%; Six1-Eya2 blk: -4.7

How did CCCn1c(SCc2nc(-c3cccs3)no2)nnc1-c1ccncc1 do in these assays?
CtBP-E1A inh: 3.6; IL-1B inflam inh: -1.0; DT40 TDP1 no CPT: inconclusive; DT40 TDP1 CPT: -25.9%; TDP1 inh: 0.0%; Six1-Eya2 blk: -1.6

How did COc1cc(C(C)=O)ccc1OCCCOc1cccc2cccnc12 do in these assays?
CtBP-E1A inh: -23.1; IL-1B inflam inh: -11.0; DT40 TDP1 no CPT: inconclusive; DT40 TDP1 CPT: 18.4µM*; TDP1 inh: 4.5%; Six1-Eya2 blk: -2.9

Source: PubChem
